Laboratory results: the supplement of paper PMC11732987, “Enantioselective OTUD7B fragment discovery through chemoproteomics screening and high-throughput optimisation” (Communications Chemistry, 2025)

What was measured:
Assay in all cases: log2 ratio of Biotin-Ahx-Ub-VS probe labelling (fragment/DMSO); higher = less target engagement (more negative = stronger competition), active = hit call of the paper (q ≤ 0.05, log2 ratio ≤ -1)
Conditions in all cases: compound concentration: 200 uM; treatment time: 3 h
[1] = target: T1, ALG13 (UniProt Q9NP73)
T1 sequence (whole entry): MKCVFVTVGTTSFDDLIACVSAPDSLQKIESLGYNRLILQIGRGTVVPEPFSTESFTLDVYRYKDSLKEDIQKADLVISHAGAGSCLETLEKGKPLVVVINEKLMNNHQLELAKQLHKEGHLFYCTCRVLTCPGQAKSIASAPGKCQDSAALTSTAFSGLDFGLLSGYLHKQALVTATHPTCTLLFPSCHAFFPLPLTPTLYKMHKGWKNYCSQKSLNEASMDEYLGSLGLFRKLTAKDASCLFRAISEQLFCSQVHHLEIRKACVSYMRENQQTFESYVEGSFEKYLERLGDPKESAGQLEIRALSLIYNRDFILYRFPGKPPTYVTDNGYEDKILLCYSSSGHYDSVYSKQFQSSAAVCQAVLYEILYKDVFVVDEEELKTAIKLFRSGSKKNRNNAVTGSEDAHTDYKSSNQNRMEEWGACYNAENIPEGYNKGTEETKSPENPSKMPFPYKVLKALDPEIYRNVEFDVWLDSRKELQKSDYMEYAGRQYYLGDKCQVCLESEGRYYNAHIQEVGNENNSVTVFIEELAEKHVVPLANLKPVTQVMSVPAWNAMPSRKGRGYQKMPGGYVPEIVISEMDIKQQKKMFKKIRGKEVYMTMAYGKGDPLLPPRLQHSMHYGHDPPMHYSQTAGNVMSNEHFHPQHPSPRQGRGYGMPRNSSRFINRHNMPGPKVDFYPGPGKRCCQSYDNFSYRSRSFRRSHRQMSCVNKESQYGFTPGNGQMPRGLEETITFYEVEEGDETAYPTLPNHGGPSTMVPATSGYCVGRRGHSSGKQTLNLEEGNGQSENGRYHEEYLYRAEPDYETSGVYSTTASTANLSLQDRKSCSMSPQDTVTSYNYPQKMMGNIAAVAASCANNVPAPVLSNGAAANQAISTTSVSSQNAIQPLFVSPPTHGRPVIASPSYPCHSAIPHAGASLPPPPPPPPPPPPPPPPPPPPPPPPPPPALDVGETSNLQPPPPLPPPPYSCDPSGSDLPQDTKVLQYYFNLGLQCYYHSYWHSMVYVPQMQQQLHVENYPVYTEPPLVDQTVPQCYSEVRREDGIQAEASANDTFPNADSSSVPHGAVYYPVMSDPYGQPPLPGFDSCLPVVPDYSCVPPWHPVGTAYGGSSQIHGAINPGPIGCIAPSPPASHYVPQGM
In short: (§1)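 HEK293T lysate (495 µg per sample, in Tris/CHAPS/IGEPAL buffer with protease inhibitors) was exposed in triplicate for 3 h to fragment at 200 µM or to vehicle, then to Biotin-Ahx-Ub-VS at 0.5 µM final for 1 h. Labelled DUBs were enriched on NeutrAvidin, digested with LysC and trypsin, and analysed by diaPASEF LC-MS/MS. Spectronaut label-free quantities were normalised to the global median, and values are average log2 ratios of fragment over vehicle from an unpaired t-test. Only proteins with ≥2 unique peptides were used.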

[2] = target: ATXN3 (UniProt P54252)
Chain of ATXN3 (P54252 whole entry): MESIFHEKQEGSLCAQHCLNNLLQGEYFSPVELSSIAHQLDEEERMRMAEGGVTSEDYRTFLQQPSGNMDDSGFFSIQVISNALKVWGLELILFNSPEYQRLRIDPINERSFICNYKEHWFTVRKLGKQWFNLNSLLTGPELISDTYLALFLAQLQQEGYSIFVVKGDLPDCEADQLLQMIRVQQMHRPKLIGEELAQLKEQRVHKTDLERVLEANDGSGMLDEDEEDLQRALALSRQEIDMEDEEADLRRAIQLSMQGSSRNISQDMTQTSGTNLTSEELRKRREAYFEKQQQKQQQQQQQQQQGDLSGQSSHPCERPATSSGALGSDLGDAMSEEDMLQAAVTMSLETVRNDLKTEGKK
In short: as §1

[3] = target: T2, BAP1 (UniProt Q92560)
T2 sequence (whole entry): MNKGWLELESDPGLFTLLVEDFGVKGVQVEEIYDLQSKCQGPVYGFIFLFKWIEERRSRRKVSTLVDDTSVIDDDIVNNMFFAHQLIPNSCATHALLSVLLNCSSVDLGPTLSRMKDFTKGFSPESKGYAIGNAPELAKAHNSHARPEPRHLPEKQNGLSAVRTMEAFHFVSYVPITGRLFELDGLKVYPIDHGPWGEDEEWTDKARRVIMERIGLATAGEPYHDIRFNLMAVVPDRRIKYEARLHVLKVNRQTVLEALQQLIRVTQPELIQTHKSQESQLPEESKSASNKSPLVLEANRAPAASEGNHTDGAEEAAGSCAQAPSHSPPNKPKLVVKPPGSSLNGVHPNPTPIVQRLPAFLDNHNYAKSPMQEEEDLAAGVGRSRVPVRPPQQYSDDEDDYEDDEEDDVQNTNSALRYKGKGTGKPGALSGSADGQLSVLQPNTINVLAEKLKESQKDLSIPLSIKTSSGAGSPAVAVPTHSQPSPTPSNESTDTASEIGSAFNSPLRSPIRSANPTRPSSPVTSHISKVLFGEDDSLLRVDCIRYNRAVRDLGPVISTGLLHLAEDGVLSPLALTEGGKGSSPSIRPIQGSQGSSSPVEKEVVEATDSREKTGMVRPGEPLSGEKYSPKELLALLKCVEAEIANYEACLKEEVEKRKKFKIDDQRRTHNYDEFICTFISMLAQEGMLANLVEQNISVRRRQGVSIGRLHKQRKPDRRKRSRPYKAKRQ
In short: as §1

[4] = target: EIF3F (UniProt O00303)
Chain of EIF3F (O00303 whole entry): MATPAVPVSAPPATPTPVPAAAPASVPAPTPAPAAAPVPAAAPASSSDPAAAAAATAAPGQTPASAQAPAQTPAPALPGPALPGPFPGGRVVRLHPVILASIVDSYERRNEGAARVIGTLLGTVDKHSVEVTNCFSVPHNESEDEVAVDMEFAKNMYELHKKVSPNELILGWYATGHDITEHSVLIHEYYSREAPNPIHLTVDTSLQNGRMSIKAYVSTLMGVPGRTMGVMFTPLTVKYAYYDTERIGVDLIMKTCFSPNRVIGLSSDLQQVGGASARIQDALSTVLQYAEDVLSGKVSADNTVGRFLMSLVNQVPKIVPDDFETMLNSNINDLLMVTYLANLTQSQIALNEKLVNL
In short: as §1

[5] = target: EIF3H (UniProt O15372)
Chain of EIF3H (O15372 whole entry): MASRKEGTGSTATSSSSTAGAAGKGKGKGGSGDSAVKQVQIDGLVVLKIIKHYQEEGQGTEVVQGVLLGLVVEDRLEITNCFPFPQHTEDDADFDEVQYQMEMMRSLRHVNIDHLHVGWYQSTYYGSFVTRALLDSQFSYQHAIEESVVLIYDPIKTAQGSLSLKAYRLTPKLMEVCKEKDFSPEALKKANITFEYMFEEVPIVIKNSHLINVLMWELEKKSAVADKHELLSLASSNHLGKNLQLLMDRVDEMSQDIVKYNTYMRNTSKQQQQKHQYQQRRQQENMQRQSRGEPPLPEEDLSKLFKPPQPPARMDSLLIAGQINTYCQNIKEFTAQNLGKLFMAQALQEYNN
In short: as §1

[6] = target: T3, FAM105A (UniProt Q9NUU6)
T3 sequence (whole entry): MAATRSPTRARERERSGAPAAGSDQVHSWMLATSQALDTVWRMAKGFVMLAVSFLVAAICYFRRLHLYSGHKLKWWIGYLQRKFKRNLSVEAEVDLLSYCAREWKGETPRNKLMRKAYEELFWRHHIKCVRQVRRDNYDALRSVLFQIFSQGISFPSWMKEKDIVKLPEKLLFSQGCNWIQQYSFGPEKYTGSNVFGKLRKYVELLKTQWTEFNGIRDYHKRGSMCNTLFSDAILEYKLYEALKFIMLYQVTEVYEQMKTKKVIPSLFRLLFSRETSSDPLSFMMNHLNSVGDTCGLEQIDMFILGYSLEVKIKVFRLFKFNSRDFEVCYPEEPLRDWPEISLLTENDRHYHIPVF
In short: as §1

[7] = target: OTUB1 (UniProt Q96FW1)
Chain of OTUB1 (Q96FW1 whole entry): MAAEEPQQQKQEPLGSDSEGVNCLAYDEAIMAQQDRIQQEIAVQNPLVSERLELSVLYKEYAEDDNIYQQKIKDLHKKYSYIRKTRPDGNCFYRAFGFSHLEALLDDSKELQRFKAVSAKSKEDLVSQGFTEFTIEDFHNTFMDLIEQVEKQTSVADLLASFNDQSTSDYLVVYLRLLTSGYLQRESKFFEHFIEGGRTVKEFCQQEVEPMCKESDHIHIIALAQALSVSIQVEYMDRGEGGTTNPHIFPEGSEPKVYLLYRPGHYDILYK
In short: as §1

[8] = target: T4, OTUD4 (UniProt Q01804)
T4 sequence (whole entry): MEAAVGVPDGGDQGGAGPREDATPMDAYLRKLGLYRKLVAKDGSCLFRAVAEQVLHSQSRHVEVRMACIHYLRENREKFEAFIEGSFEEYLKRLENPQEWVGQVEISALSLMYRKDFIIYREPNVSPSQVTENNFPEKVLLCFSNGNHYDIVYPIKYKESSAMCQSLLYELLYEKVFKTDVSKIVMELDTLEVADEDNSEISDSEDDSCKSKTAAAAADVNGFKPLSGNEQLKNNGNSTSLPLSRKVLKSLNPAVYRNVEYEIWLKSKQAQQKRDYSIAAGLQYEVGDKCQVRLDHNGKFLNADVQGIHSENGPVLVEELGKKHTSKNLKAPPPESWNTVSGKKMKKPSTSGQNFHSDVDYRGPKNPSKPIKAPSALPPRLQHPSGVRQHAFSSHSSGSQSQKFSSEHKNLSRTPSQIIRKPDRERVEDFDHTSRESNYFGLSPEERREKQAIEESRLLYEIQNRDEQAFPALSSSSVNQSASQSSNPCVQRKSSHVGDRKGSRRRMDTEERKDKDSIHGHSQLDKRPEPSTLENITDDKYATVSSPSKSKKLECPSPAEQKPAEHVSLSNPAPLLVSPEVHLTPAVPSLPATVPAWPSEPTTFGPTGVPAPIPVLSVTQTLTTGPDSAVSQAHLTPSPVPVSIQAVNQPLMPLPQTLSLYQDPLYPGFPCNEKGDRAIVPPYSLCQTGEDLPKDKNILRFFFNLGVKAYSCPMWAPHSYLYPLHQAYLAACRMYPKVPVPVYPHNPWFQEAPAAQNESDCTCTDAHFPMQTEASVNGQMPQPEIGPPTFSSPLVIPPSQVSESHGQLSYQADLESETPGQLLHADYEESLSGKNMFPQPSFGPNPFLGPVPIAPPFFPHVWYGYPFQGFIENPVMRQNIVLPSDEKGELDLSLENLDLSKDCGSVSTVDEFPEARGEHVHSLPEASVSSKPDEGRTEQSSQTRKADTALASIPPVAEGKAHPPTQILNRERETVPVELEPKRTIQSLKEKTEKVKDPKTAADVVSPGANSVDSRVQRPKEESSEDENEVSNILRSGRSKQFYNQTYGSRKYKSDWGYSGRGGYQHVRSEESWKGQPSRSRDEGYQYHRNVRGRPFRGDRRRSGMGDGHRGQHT
In short: as §1

[9] = target: T5, OTUD5 (UniProt Q96G74)
T5 sequence (whole entry): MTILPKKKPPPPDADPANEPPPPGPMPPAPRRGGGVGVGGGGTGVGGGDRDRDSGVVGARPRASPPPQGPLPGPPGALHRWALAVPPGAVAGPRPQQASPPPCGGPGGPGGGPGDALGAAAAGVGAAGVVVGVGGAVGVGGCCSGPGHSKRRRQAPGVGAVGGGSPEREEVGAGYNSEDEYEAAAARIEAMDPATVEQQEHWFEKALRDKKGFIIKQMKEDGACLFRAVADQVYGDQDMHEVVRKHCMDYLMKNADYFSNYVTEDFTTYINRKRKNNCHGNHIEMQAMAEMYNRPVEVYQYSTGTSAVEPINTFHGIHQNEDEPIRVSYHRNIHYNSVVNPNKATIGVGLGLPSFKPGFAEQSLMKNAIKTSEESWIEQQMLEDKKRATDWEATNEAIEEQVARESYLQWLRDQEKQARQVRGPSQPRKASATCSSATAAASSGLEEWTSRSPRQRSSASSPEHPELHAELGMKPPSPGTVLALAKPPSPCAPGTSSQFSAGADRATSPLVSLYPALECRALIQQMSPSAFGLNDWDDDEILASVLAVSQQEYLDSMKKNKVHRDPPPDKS
In short: as §1

Measured: log2 ratio of Biotin-Ahx-Ub-VS probe labelling

O=C(CCl)Nc1ccc(F)cc1F
inactive: [1] 0.182 | [2] -0.351 | [4] -0.155 | [5] 0.108 | [6] 0.102 | [7] -0.293 | [8] -0.268 | [9] -0.5
active: [3] -2.82
